# Experimental data taken from PubChem BioAssay.
# Unmarked numbers belong to inactive results.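 Rule for the calls: active = compounds killing one labelled cell type while sparing the other, by normalised counts and ratio limits, not self-fluorescent; inactive = the rest.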
# Test: EMT-state selective cytotoxicity in co-culture – imaging, PC-3E GFP, TEM4-18 mCherry, primary screen (AID 1345086);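 note: normalised mesenchymal count divided by normalised epithelial count so high means epithelial killing; cells exposed to compound for 72 h before imaging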
# Conditions: PC-3E GFP / TEM4-18 mCherry co-culture, imaging cell counts; at 1 µM; actives lie on both sides; counts scaled to control wells, 1 = unselective
row,Structure (SMILES),red/green cell ratio (normalised)
1,C=C1C(=O)OC(C(=O)OC)C1CCCCCCCC(C)O (centres undefined),1.07
2,Oc1ccc(Oc2cnc3ccc(Cl)cc3n2)cc1,0.74
3,C[C@H]1CC[C@@H](C(C)(C)O)CC2=C1CC[C@@H]2C,1.27
4,CC1OC(O[C@H]2/C=C/C=C/C=C/C=C/C=C/C=C/C=C/[C@H](C)[C@@H](O)[C@@H](C)[C@H](C)OC(=O)CC(O)CC(O)CCC(O)C(O)CC(O)C[C@]3(O)C[C@H](O)C(C(=O)O)C(C2)O3)C(O)[C@@H](N)C1O (some centres undefined),1
5,NC(=O)C[C@H](NC(=O)OCc1ccccc1)C(=O)O,1.25
6,COc1c(F)c(F)cc2c(=O)c(C(=O)NO)cn(C3CC3)c12,1.08
7,CC(CCC(=O)O)[C@H]1CCC2C3CC[C@@H]4CCCC[C@]4(C)C3CC[C@@]21C (some centres undefined),0.93
8,CO/C(C)=C1/C(=O)C(CO)OC1O (centres undefined),1.02
9,O=C1Cc2cc(O)ccc2O1,1.26
10,O=C(Nc1ccc(Cl)cc1)Nc1ccc(CO)cc1,0.86
11,C=C[C@](C)(O)CC[C@@H]1[C@@]2(C)CCCC(C)(C)[C@@H]2CC[C@]1(C)O,1.05
12,CC(=O)OC1CCC2(C)C3CC(=O)C4(C)C(CC5OC6(CCC(C)CO6)[C@@H](C)C54)C3CC[C@H]2C1 (some centres undefined),0.89
13,COC(=O)C1O[C@H](OCc2ccccc2)[C@@H](OC(=O)c2ccccc2)[C@@H](OC(=O)c2ccccc2)C1O (some centres undefined),1.02
14,C=C1C(=O)O[C@@H]2C(=O)O[C@@H](CCCCCCCC)[C@H]12,0.86
